Compounds with a hit are over-represented: about 14% of the library has one in this group of screens.
HCV inh – HCV inhibition; Huh7.5.1 HCVcc-Cre infection, luciferase reporter, 44 h; Potency, µM (doses to about 41.8 µM), usual class: inhibitors; hit rate 3.4% among 340,000
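Seed cells (1,000/well) for 4 h; treat with compound and infect with HCVcc-Cre, moi about 0.5. Incubate 44 h, then detect luciferase activity.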
HCMV antiviral – human cytomegalovirus inhibition; activity change, negative = inhibition, % at 57.5 µM; hit rate 4.5% among 410,000; HFF cells, HCMV-luciferase reporter, 72 h; stronger effect = lower value; AID 1259415; in the data active = activity change below about -60%; inconclusive = no clear call, values can overlap the other calls; inactive = above about -39%
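Steps: HFFs plated, 16 h 37C; compounds added; HCMV-luciferase added to MOI 1 PFU/cell; 72 h 37C; OneGlo reagent, 5 min room temperature; luminescence read, normalized to controls.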
Lassa entry inh – blocks Lassa virus binding to or entry into cells; hit rate 1.2% among 300,000; Lassa virus pseudotype entry inhibition, cell reporter; Potency, µM (series often up to 37.9 µM), most hits filed as inhibitors; calls by dose curve; tested in HEK293 cells; also: nearly all actives have a fitted effect of over 50% in size
Pf growth 48h – inhibits P. falciparum growth in the first generation, 48 h; P. falciparum luciferase growth in erythrocytes, 48 h; Potency, µM (doses to about 28.7 µM), actives largely listed as inhibitors; hit rate 5.9% among 310,000; AID 504832
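Parasite viability was followed by luminescence of a genomically integrated firefly luciferase. Cultures held 0.1% parasitemia at 2% hematocrit (final), incubated under 5% CO2 at 37 C.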
Pf growth 96h – inhibits malaria parasite growth, 96 h | P. falciparum luciferase reporter growth, 96 h | Potency, µM (top dose mostly 28.7 µM), most hits filed as inhibitors | hit rate 6.9% among 320,000
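Compounds incubated with erythrocytes infected by luciferase-expressing P. falciparum (2% hematocrit, 0.05% parasitemia final) for 96 hours, 37 C in 5% CO2. Growth inhibition scored as decreased luciferase luminescence.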
MARV entry inh – inhibitors of Marburg virus binding or cell entry; Potency, µM (highest dose often 37.8 µM), usual class: inhibitors; Marburg virus pseudotyped entry inhibition, cell reporter; AID 540276; hit rate 1.8% among 300,000; calls by dose curve; tested in HEK293 cells
Large screens that a line does not name were inactive. Unless noted, calls follow the shape of the dose curve; as a rule, active = well fitted inhibition curve with a large enough effect; inconclusive = small, poorly fitted or top-dose-only effect, or another doubt; inactive = no such curve, though single readings can be large or run the other way.

COc1ccc2ccccc2c1/C=N\NC(=O)c1ccc(C)s1	HCV inh 10µM, HCMV antiviral inconclusive
CCC(C)NC(=O)COc1ccc(S(=O)(=O)N2CCOCC2)cc1 (configuration not stated)	none
Cc1ccc(-n2c(/C=C/c3ccc(Br)s3)nc3ccccc3c2=O)cc1C	HCMV antiviral -65, Lassa entry inh inconclusive (no result: HCV inh, Pf growth 48h, Pf growth 96h, MARV entry inh)
Fc1ccc(CN(Cc2ccccc2)C(c2cccs2)c2nnnn2C2CCCCC2)cc1 (configuration not stated)	HCV inh inconclusive, HCMV antiviral -77, Lassa entry inh inconclusive, Pf growth 48h inconclusive, MARV entry inh inconclusive (no result: Pf growth 96h)
CC(C(=O)NCCc1ccc(F)cc1)N1CCN(Cc2ccccc2)CC1 (configuration not stated)	HCMV antiviral inconclusive, Pf growth 48h inconclusive, Pf growth 96h 5.22µM, MARV entry inh inconclusive
Cn1cccc1/C=N/N1CCN(Cc2ccccc2Cl)CC1	HCV inh 0.316µM
Cc1ccc(NC(=O)c2ccc(C)c(S(=O)(=O)N3CCCCC3)c2)nc1	Pf growth 48h inconclusive, MARV entry inh inconclusive
CC(=O)N1CCN(C(=O)OC2CC3CC2[C@H]2CCCCN2C3=O)CC1 (some centres not stated)	none (no result: HCV inh, Lassa entry inh, Pf growth 48h, Pf growth 96h, MARV entry inh)
COc1ccccc1-n1c(/C=C/c2ccc(O)cc2)nc2ccccc2c1=O	HCV inh inconclusive, Lassa entry inh inconclusive, Pf growth 48h 13µM, MARV entry inh inconclusive
CCCC(C)NC(=O)COc1ccc(S(=O)(=O)c2ccc(OCC(=O)NC(C)CCC)cc2)cc1 (configuration not stated)	Lassa entry inh inconclusive, Pf growth 48h 11.7µM, Pf growth 96h inconclusive, MARV entry inh inconclusive
CCCCCCN1C[C@H](O)[C@@H](n2cc(-c3ccc(F)cc3)nn2)C[C@@H]1c1ccc(Cl)cc1	none (no result: HCV inh, Lassa entry inh, Pf growth 48h, Pf growth 96h, MARV entry inh)
O=C(COc1ccccc1Cl)Nc1ccc2oc(=O)ccc2c1	none
Cc1cccc(NC(=O)c2ccc(Cl)c(S(=O)(=O)N3CCCC3)c2)n1	Pf growth 48h inconclusive, Pf growth 96h 7.4µM, MARV entry inh inconclusive
O=C(Nc1ccc(Cl)c(Cl)c1)Nc1nnc(-c2ccncc2)s1	HCV inh 8.91µM
CCOC(=O)C1CCN(Cc2ccc(O)c(OC)c2)CC1	none
O=C(N/N=C/c1[nH]c2ccccc2c1Cl)c1cccc(Br)c1	HCV inh 7.08µM, Pf growth 48h inconclusive, Pf growth 96h 11.7µM, MARV entry inh inconclusive
O=C(CSC1=NCCS1)Nc1nc2c(s1)CCCC2	HCV inh inconclusive, HCMV antiviral -73, Pf growth 96h inconclusive
C[C@@H]1COc2cc(N3CCCC3)ccc2S(=O)(=O)N1	none (no result: HCV inh, Pf growth 48h, Pf growth 96h, MARV entry inh)
CCn1c(O)c(N=NC(=O)CNC(=O)c2ccco2)c2ccccc21	HCMV antiviral -62 (no result: Lassa entry inh, MARV entry inh)
O=C(Nc1ccccc1)Nc1ccc(Br)c(Cl)c1	HCV inh 12.6µM, HCMV antiviral -98.3, Pf growth 48h inconclusive
CCCC[N+]12CCC(CC1)C(C(=O)c1cccs1)C2 (configuration not stated)	Pf growth 48h 10µM, Pf growth 96h 2.6µM
CN(C)C(CNC(=O)c1ccc(-c2ccccc2)cc1)c1ccccc1 (configuration not stated)	HCV inh inconclusive, Pf growth 48h inconclusive, Pf growth 96h inconclusive, MARV entry inh 11µM
c1ccc(-c2nnc(-c3ccccc3)c(-c3c[nH]c4ccccc34)n2)cc1	none
CCCC(=NCCc1c(C)[nH]c2ccccc12)C1=C(O)CC(c2ccccc2)CC1=O (configuration not stated)	HCV inh inconclusive, HCMV antiviral inconclusive, Lassa entry inh inconclusive, Pf growth 48h 13µM, MARV entry inh inconclusive
O=c1ccc2c(OCCCCc3ccccc3)c3ccoc3cc2o1	MARV entry inh inconclusive (no result: HCV inh, HCMV antiviral, Pf growth 48h, Pf growth 96h)
COc1cc(CN/C(C)=C(\C#N)C(N)=O)cc(OC)c1OC	Pf growth 96h 2.1µM
Cc1cccc(NC(=O)c2ccc(S(=O)(=O)N3CCCCCC3)cc2)n1	HCV inh inconclusive, Pf growth 48h inconclusive, Pf growth 96h inconclusive
Cc1nc2scc(-c3ccccc3)c2c(=O)n1N=C1C=CC(=O)C=C1	HCV inh inconclusive, HCMV antiviral inconclusive, MARV entry inh inconclusive
CCOC(=O)Cc1nc2cc(Cl)ccc2o1	none
Cc1ccccc1NS(=O)(=O)c1ccc(C(=O)NCC(c2ccccc2)N(C)C)cc1 (configuration not stated)	Pf growth 48h inconclusive, Pf growth 96h inconclusive, MARV entry inh 11µM
Cc1ccc(-c2nc(CSc3nnc(C)n4c3cc3occc34)c(C)o2)cc1	none (no result: HCV inh, Pf growth 48h, Pf growth 96h, MARV entry inh)
CCCC(=O)OC1=CN(Cc2ccccc2)S(=O)(=O)c2ccccc21	none (no result: HCV inh, Pf growth 48h, Pf growth 96h)
CN(CC(=O)Nc1ccc(C#N)cc1)Cc1ccc(Cl)cc1	Lassa entry inh inconclusive, Pf growth 96h inconclusive
CCCCCN(C(=O)CCC(=O)OCC(=O)N(C)Cc1ccc(C)cc1)c1c(N)n(CCCC)c(=O)[nH]c1=O	none (no result: HCV inh)
COc1ccc(-c2noc([C@@H]3O[C@H](CO)[C@H](O)[C@H](O)[C@H]3O)n2)cc1OC	none (no result: HCV inh, Lassa entry inh, Pf growth 48h, Pf growth 96h, MARV entry inh)
COc1ccccc1CNC(=O)C1CCN(c2nc3ccc(Cl)cc3[nH]2)CC1	none (no result: HCV inh, Pf growth 48h, Pf growth 96h, MARV entry inh)
Cc1ccccc1CNS(=O)(=O)c1c(C(=O)N2CCCC2)c(C)n(C)c1C	none
CC(=O)Nc1nc2c(ccc3ccccc32)s1	HCV inh inconclusive, Pf growth 96h 10µM (no result: Lassa entry inh, MARV entry inh)
c1cnc2ccc3ncccc3c2c1	none (no result: Lassa entry inh)
CCC(CO)Nc1nc(CN2CCCCC2)nc2scc(-c3ccccc3)c12 (configuration not stated)	HCV inh inconclusive, HCMV antiviral -69, Pf growth 48h inconclusive, Pf growth 96h inconclusive, MARV entry inh inconclusive
COc1ccc(OCCn2cc(C(=O)c3ccco3)c3ccccc32)cc1	Lassa entry inh inconclusive (no result: HCV inh, Pf growth 48h, Pf growth 96h)
O=C(CSc1ccccc1)NCCc1ccccc1	Pf growth 96h inconclusive, MARV entry inh inconclusive
CCOc1ccc(Cl)cc1-c1cc(C(=O)NC(C)C)[nH]n1	none (no result: HCV inh, Lassa entry inh, Pf growth 48h, Pf growth 96h, MARV entry inh)
CC1CCCN(C(c2cccs2)c2nnnn2Cc2ccccc2)C1 (configuration not stated)	Lassa entry inh inconclusive, Pf growth 96h inconclusive (no result: Pf growth 48h)
CCCC(=O)Nc1cccc(-c2nc3cc(C)c(C)cc3o2)c1C	Lassa entry inh inconclusive (no result: HCV inh, Pf growth 48h, Pf growth 96h, MARV entry inh)
N#Cc1c(NC(=O)CSC2=NCCS2)sc2c1CCCC2	HCV inh inconclusive, HCMV antiviral inconclusive, Pf growth 48h inconclusive, Pf growth 96h 2.3µM
COc1ccc(-n2nnnc2SCC(=O)NCCc2ccccc2)cc1	none (no result: HCV inh, Pf growth 48h, Pf growth 96h)
COc1ccc(-c2csc3ncnc(NCCN4CCOCC4)c23)cc1	HCV inh inconclusive, HCMV antiviral -66, Lassa entry inh inconclusive, Pf growth 96h inconclusive, MARV entry inh inconclusive (no result: Pf growth 48h)
Cc1cc(N2CCOCC2)n2ncc(-c3ccccc3)c2n1	HCV inh inconclusive, Lassa entry inh 2.6µM, MARV entry inh inconclusive (no result: Pf growth 96h)
CC(C)C(C)NC(=O)COc1ccc(-c2ccccc2)cc1 (configuration not stated)	HCV inh inconclusive (no result: Pf growth 96h)
Clc1ccc(-c2csc3ncnc(NCCN4CCOCC4)c23)cc1	HCV inh inconclusive, HCMV antiviral -75, Lassa entry inh inconclusive, Pf growth 96h inconclusive, MARV entry inh inconclusive (no result: Pf growth 48h)
Cc1ccc(OCC(=O)Nc2ccc3oc(=O)ccc3c2)c(C)c1	HCV inh inconclusive, Pf growth 96h inconclusive (no result: Lassa entry inh)
CN(C)CCCNc1ncnc2scc(-c3ccccc3)c12	HCV inh inconclusive, Pf growth 96h inconclusive, MARV entry inh inconclusive
